Laboratory results from PubChem BioAssay AID2315 (National Center for Advancing Translational Sciences (NCATS), 2010).
In all, about 290,000 compounds went through this assay and about 27,000 (9.3%) were called active. Rule as the data show it: active = inhibition mostly above about 28% (no sharp cut-off); inactive = mostly below about 43%. Many of the other results were omitted from the sample, so actives are more common in it than they were.

Experiment: A qHTS for Small Molecule Inhibitors of Shiga Toxin; also: 0% is about no effect
Conditions: Vero cells, Shiga toxin protein synthesis inhibition reporter; at 38.7 µM, stronger effect = higher value

SMILES	inhibition
Cc1ccc(C(=O)Cn2cccn2)cc1	5.48% (inactive)
COc1cc(NC(=O)C2=CC(c3ccc(C)cc3)=NS(=O)(=O)N2C)cc(OC)c1OC	7.86% (inactive)
CCCN1CCC(=O)N(C(CSc2ccc(C)cc2)Cc2ccccc2)CC1 (stereo unspecified)	-8.43% (inactive)
O=C(c1ccc(Cl)c(S(=O)(=O)N2CCCCC2)c1)N1CCCCCC1	-21.7% (inactive)
Cc1ccc(NC(=O)CSCC(=O)NC2CCCCC2)cc1	5.95% (inactive)
O=C(CSc1ccc(-c2ccc(Br)cc2)nn1)NCC1CCCO1 (stereo unspecified)	2.72% (inactive)
CCCCSc1nnc(-c2ccc(NC(=O)CC)cc2)n1C	-10.7% (inactive)
N#C/C(=C/c1ccc(-c2ccccc2[N+](=O)[O-])o1)C(=O)NCCN1CCCCC1	6.58% (inactive)
CS(=O)(=O)c1ccccc1C(=O)Nc1ccc2sccc2c1	-5.25% (inactive)
CCn1c(CNc2ccc(OC)cc2)nnc1SCC(=O)c1ccc(OC)cc1	-15.6% (active)
CC(=O)N1c2ccc(S(=O)(=O)N3CCC(C(=O)NC4CCCCC4C)CC3)cc2CC1C (stereo unspecified)	-11.2% (inactive)
COc1cc(OC)c(C(=O)Nc2ccccc2-c2ccccc2)cc1OC	-5.65% (inactive)
COc1ccc(-n2nc(C(=O)NCC(=O)N3CCN(c4ccccc4OC)CC3)c3ccccc3c2=O)c(OC)c1	73.3% (active)
Cc1ccc(/C=C2\SC(=S)N(CCC(=O)Nc3ccc(O)cc3)C2=O)cc1	0.715% (inactive)
Cc1cc(C)c2c(-c3ccc(F)cc3)c(C#N)c(=O)n(C)c2n1	-4.95% (inactive)
O=C(NCC1CCCO1)c1ccccc1-c1nc(-c2ccccc2Cl)no1 (stereo unspecified)	43.2% (active)
CCc1ccccc1NC(=O)c1ccc2c(c1)CCN2S(C)(=O)=O	21.4% (inactive)
COc1cccc(CC(=O)Nc2ccc(-c3csc(C)n3)cc2)c1	28.8% (active)
CC(=O)Oc1cccc(N2C(=O)C3CC=C(Cl)CC3C2=O)c1 (stereo unspecified)	-2.36% (inactive)
CCCNC(=S)N1CCC(NC(=O)c2ccc(OC)cc2)CC1	10.3% (inactive)
O=C(Cc1c(O)c2ccccc2[nH]c1=O)NCc1ccccc1	-13.9% (inactive)

SMILES	inhibition
COC(=O)/C=C/C(=O)NCc1ccco1	18.7% (inactive)
O=C(CN1CCN(c2cccc(Cl)c2)CC1)Nc1ccc(S(=O)(=O)N2CCOCC2)cc1	-9.51% (inactive)
Cc1ccc(NC(=O)c2cccs2)cc1S(=O)(=O)N(C)C	30% (inactive)
Cc1cccn2c(=O)c3cc(C(=O)NCCN4CCOCC4)c(=N)n(Cc4cccnc4)c3nc12	-22.4% (inactive)
CC(=O)Nc1ccc(NC(=O)COc2ccccc2C(=O)Nc2cccc(Cl)c2Cl)cc1	12.3% (inactive)
CC(=O)c1ccc2c(ccc3ccccc32)c1	50.4% (active)
COc1ccc(/C=C/c2c(-c3cccc(C)c3)oc3ccc(-c4ccc5c(c4)OCO5)cc23)cc1	-4.7% (inactive)
O=C(CSc1cccc[n+]1[O-])c1ccc(-c2ccccc2)cc1	142% (active)
Cc1nn(-c2ccccc2)c(Cl)c1C(=O)Nc1ccccc1	108% (active)
CCC(=O)c1c[nH]c(C(=O)NCC2CCCO2)c1 (stereo unspecified)	-5.73% (inactive)
Cc1ccccc1CN1CCC(C(=O)Nc2ccc(Oc3cccnc3)cc2)CC1	-3.91% (inactive)
COc1ccc(N2CCN(C(=O)c3cn(C)c4ccc(S(=O)(=O)N5CCOCC5)cc4c3=O)CC2)cc1	-3.12% (inactive)
O=C(O)CSc1c2c(nc3cc(C(=O)Nc4cccc(C(F)(F)F)c4)ccc13)CCCC2	-3.73% (inactive)
O=C(N/N=C/c1cccc(OCc2ccccc2)c1)c1ccc(Br)o1	46.8% (active)
Cc1ccc(S(=O)(=O)Oc2ccc(/C=N/NC(=O)c3ccncc3)cc2)cc1	9.5% (inactive)
Cc1nc2ccccc2cc1C(=O)N/N=C/c1ccc([N+](=O)[O-])cc1	-4.74% (inactive)
COC(=O)c1c(NC(=O)CCCC(=O)O)sc2c1CCCCC2	-0.986% (inactive)
Cc1ccc(-c2cc(C(=O)N/N=C/C=C/c3ccco3)c3ccccc3n2)cc1C	92.8% (inactive)
CCCCOP(=O)(c1ccc(N(C)C)cc1)C(O)c1cc(OC)ccc1OC (stereo unspecified)	-2.17% (inactive)
COc1ccc(NC(C(=O)Nc2cccc(C(C)=O)c2)c2ccccc2)cc1 (stereo unspecified)	27.6% (active)
Cc1cccc(NC(=O)/C=C/c2ccc3c(c2)OCO3)n1	70.2% (active)

SMILES	inhibition
CC(C)CC(O)C1CCN(C(=O)CCc2nnc(-c3ccc4c(c3)OCO4)o2)CC1 (stereo unspecified)	-6.93% (inactive)
COc1ccc(-c2ccc(OC)c(C3C4C=CCC(C)C4C(=O)N3Cc3ccccc3)c2)cc1C (stereo unspecified)	31.9% (inactive)
Cc1cccc(N2C(=O)N3[C@H](c4ccc(F)cc4)[C@@H]4C(=O)N(C5CCCCC5)C(=O)[C@@H]4[C@]3(Cc3ccccc3)C2=O)c1	-2.98% (inactive)
CCCC[C@H]1COCCS(=O)(=O)N1Cc1cccc(Cl)c1	-0.556% (inactive)
COC(=O)c1cn(C(=O)c2ccc(Cl)cc2)c2ccccc12	10.5% (inactive)
COc1cc(OC)cc(-c2nnc(SCC(=O)Nc3ccc(C(=O)O)cc3)s2)c1	-9.81% (inactive)
O=C1CCCC(O)=C1N=Nc1ccc2ncsc2c1	87.8% (active)
Cc1cc(NC(=O)c2ccco2)c(=O)n(Cc2c(F)cccc2Cl)c1	1.74% (inactive)
NC(=NC(=O)c1ccccc1)N1CCOCC1	-9.05% (inactive)
OCCC1CN(Cc2cnc(-c3ccccc3)s2)CCN1CCc1ccccc1 (stereo unspecified)	-10.1% (inactive)
COC(=O)c1ccc(CSc2nncn2N)cc1	26.1% (inactive)
O=C(Nc1cccc2ccccc12)N1CCN(Cc2ccc3c(c2)OCO3)CC1	-3.81% (inactive)
CSc1ncc(C(=O)NCCCc2ccccc2)c(C)n1	28.3% (inactive)
CC(=O)Nc1ccc(S(=O)(=O)NNC(=O)CCc2ccccc2)cc1	-3.14% (inactive)
COc1ccc2nc(/N=C(\N)NC(=O)Nc3ccccc3)nc(C)c2c1	69.1% (inactive)
CC(Oc1ccc(F)cc1)C(=O)N1CCN(c2ncccn2)CC1 (stereo unspecified)	-12.5% (inactive)
C=CCn1c(SCc2c(C(=O)OC)sc(N)c2C(=O)OC)nnc1-c1ccc(Cl)cc1	-13.4% (inactive)
O=C(NN=C1CCC(=NNC(=O)c2cccnc2)CC1)c1cccnc1	45.2% (inactive)
CN(NS(=O)(=O)c1cccs1)c1ncc(C(F)(F)F)cc1Cl	-2.15% (inactive)
